Only some compounds are listed: those with a hit (about 22% of all), similar ones and a draw of the others.
Pf growth 48h = P. falciparum growth inhibition at 48 hours (one generation); P. falciparum luciferase growth in erythrocytes, 48 h; Potency, µM (highest dose often 28.7 µM), actives largely listed as inhibitors; actives 5.9% (n = 310,000)
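Firefly luciferase activity from engineered P. falciparum reports growth; inhibitors lower the luminescent signal. Cultures contained 2% hematocrit erythrocytes at 0.1% final parasitemia.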
Shiga inhibitor = Shiga toxin inhibition; actives 9.2% (n = 290,000); inhibition, % at 38.7 µM; Vero cells, Shiga toxin protein synthesis inhibition reporter; in the data active means inhibition mostly above about 28%, no sharp cut-off; inactive means mostly below about 43%
Pf growth 96h = inhibits malaria parasite growth, 96 h. P. falciparum luciferase reporter growth, 96 h. Potency, µM (highest dose often 28.7 µM), most hits filed as inhibitors. actives 6.9% (n = 320,000)
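Compounds incubated with erythrocytes infected by luciferase-expressing P. falciparum (2% hematocrit, 0.05% parasitemia final) for 96 hours, 37 C in 5% CO2. Growth inhibition scored as decreased luciferase luminescence.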
CHX counter = counter-screen for Shiga toxin inhibitors: cycloheximide protein synthesis inhibition; cell reporter, cycloheximide protein synthesis inhibition counterscreen; AID 2314; actives 12% (n = 300,000); max response, %; in the data active means max response mostly above about 13%, no sharp cut-off; inactive means mostly below about 14%; further: read at 38.3 µM for the half of the compounds with a filed dose
LmPK inhibitor = LmPK (Leishmania mexicana) enzyme inhibition; AID 1721; Potency, µM (highest dose often 57.5 µM), actives largely listed as inhibitors; Q27686; actives 0.37% (n = 290,000); purified LmPK, Kinase-Glo ATP luminescence, 1 h
Target sequence (Q27686 whole entry, looked up): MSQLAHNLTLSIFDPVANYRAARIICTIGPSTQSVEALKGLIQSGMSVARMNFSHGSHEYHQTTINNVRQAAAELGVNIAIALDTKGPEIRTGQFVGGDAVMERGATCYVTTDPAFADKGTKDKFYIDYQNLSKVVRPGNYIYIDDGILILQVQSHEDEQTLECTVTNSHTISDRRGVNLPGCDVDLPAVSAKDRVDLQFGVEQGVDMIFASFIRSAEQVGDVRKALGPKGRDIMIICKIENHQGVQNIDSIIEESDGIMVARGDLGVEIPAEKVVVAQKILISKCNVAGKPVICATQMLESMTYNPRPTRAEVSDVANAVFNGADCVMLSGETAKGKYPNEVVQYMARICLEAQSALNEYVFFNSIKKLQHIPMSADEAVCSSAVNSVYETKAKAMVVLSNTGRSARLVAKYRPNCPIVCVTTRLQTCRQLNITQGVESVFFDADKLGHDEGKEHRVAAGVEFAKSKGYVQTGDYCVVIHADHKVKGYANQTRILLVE
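Purified LmPK (0.1 nM) converted ADP (0.1 mM) to ATP with PEP (0.5 mM) in imidazole buffer pH 7.2 with KCl and MgCl2, 1 h at room temperature. ATP was read by Kinase-Glo luminescence; data normalized to uninhibited and no-enzyme controls.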
Of the large screens only hits and unclear results are named; the others gave an inactive call. Unless noted, the call rests on the fitted dose curve; in most records, active means well fitted inhibition curve with a large enough effect; inconclusive means small, poorly fitted or top-dose-only effect, or another doubt; inactive means no such curve, though single readings can be large or run the other way.

CCCCOC(=O)Nc1ccc(N(C)C)cc1	Shiga inhibitor 116, CHX counter 80
CCOC(=O)c1ccc(NCc2ccc3c(c2)OCO3)cc1	Shiga inhibitor 66, CHX counter 35
CCC(=O)Nc1ccccc1Sc1ncnc2scc(-c3ccccc3)c12	Pf growth 48h 13µM, Pf growth 96h 4.7µM
CC(=O)c1ccc(N2CCN(c3ccc(S(=O)(=O)NCCCN(C)C)cc3[N+](=O)[O-])CC2)cc1	Pf growth 48h inconclusive, Pf growth 96h 13.1µM
O=C(CCc1ccccc1)c1nnc(-c2ccccc2)o1	CHX counter 30
c1cc2c(c(NCc3ccncc3)c1)CCCC2	Pf growth 48h 10.4µM (no result: Pf growth 96h)
O=C(CSc1ccc2nnc(CCNC(=O)c3ccccc3)n2n1)NCCc1ccccc1	none
COc1ccc(NS(=O)(=O)c2ccc(N3CCOCC3)c(N)c2)cc1	none (no result: Shiga inhibitor, CHX counter, LmPK inhibitor)
N#Cc1ncc(-c2ccc3c(c2)OCCOCCOCCOCCO3)nc1C#N	Pf growth 48h inconclusive, Pf growth 96h 11.7µM
COC(=O)c1sc(NC(=O)CCCn2nc([N+](=O)[O-])cc2C)c(C(=O)OC)c1C	Pf growth 96h inconclusive
CC(=O)N(C)/C=C1\Sc2ccccc2C1=O	CHX counter 16.6
COc1ccc(CCNC(=O)COC(=O)/C=C/c2cc(OC)c(OC)c(OC)c2)cc1OC	Pf growth 96h inconclusive
COc1ccc2c(C)cc(SCC(=O)c3ccc4c(c3)OCO4)nc2c1	Pf growth 48h inconclusive, Pf growth 96h inconclusive
CCOC(=O)C1=C(N)OC2=C(C(=O)CCC2)C12C(=O)N(CC(N)=O)c1ccccc12 (configuration not stated)	Pf growth 96h 6.6µM
CCOC(=O)c1ccc(N=C2SC(C(=O)NC)CC(=O)N2Cc2ccc(F)cc2)cc1 (configuration not stated)	Pf growth 96h 1.7µM
O=C(NC(Cc1ccccc1)C(=O)O)c1cccnc1Cl (configuration not stated)	none
CCOc1ccc(Cl)cc1S(=O)(=O)N1CCC(C(=O)NCc2ccco2)CC1	Pf growth 48h inconclusive
CCOc1cc(/C=N/NC(=O)CN2CCCCC2)ccc1OCc1cccc(Cl)c1	Pf growth 96h inconclusive
O=C(Nc1ccccc1F)c1cc2nc(C(F)F)cc(C(F)F)n2n1	Shiga inhibitor 52, CHX counter 22
O=c1[nH]c2ccccc2nc1-c1c[nH]c2ccccc12	Pf growth 96h inconclusive, CHX counter 25.6 (no result: Pf growth 48h)
COc1ccc(CCNC(=O)CSc2nc3[nH]ncc3c(=O)n2-c2ccc(Cl)cc2Cl)cc1OC	Pf growth 48h inconclusive, Pf growth 96h inconclusive
CCOCCCNC(=O)c1cn(CC)c2ccc(S(=O)(=O)N(C)C3CCCCC3)cc2c1=O	Pf growth 48h 9.3µM, Pf growth 96h inconclusive
COc1ccc(-c2csc(NC(=O)c3ccoc3C)n2)cc1	Shiga inhibitor 152.8, CHX counter 40.8
CC(C)C(=O)N1CCN(c2ccc(NC(=O)c3ccc4c(c3)OCCO4)cc2Cl)CC1	Pf growth 96h 4.65µM (no result: Pf growth 48h)
CCCn1c(=O)c2c(nc3n2CCN3Cc2ccco2)n(C)c1=O	none
CCC1=Nc2cc(C(=O)N3CCC4(CC3)OCCO4)ccc2Sc2ccc(C)cc21	Pf growth 48h 10.4µM
C=CCN1C(=O)c2ccc(C(=O)N3CCN(c4ccccc4OC)CC3)cc2C1=O	Pf growth 48h inconclusive (no result: Shiga inhibitor, CHX counter, LmPK inhibitor)
Cc1nc(NC(=O)c2ccccc2)sc1-c1csc(NCc2ccco2)n1	Pf growth 48h 5.86µM, Pf growth 96h inconclusive
COc1ccccc1CN1C[C@@H]2C[C@@H](c3cccc(C)n3)N3CCC[C@@]23C1=O	Pf growth 48h inconclusive
Cc1cc(C=C2C(=O)NC(=O)NC2=O)c(C)n1-c1cccnc1	none
CCOC(=O)c1[nH]c(C)c(C(=O)OCC(=O)N2CC(=O)Nc3ccccc32)c1C	Pf growth 48h inconclusive, Pf growth 96h 9.3µM
CN1CCN(Cc2nc3ccccc3c(=O)n2Cc2nc(-c3ccc4ccccc4c3)cs2)CC1	Pf growth 48h 11.7µM, Pf growth 96h inconclusive
COc1ccc(-c2nc3c(c4c2C[C@H](c2ccccc2)OC4)CN(S(=O)(=O)c2ccc(NC(C)=O)cc2)CC3)c(C)c1	none (no result: Pf growth 48h, Shiga inhibitor, Pf growth 96h, CHX counter)
Cc1cc(C)c(S(=O)(=O)NCc2cccnc2)c(C)c1	none
c1ccc(N(c2ccccc2)c2nc(N3CCOCC3)nc(N3CCOCC3)n2)cc1	none (no result: Pf growth 48h, Pf growth 96h)
Cc1cccn2cc(-c3ccc(S(=O)(=O)N4CCCCC4)cc3)nc12	Pf growth 96h 10µM
Cc1cc2ccccc2n1CCNC(=O)C1CC1	Pf growth 96h inconclusive
COc1ccc2[nH]c(=O)c(CN(C(=O)c3cccnc3)c3ccc(C)cc3C)cc2c1	Pf growth 48h inconclusive
COc1ccc(NC(=O)c2ccccn2)cc1	LmPK inhibitor 11µM
CCOC(=O)CNC(=S)N(Cc1ccc(C)cc1)Cc1ccc(C)o1	none
COc1ccc(-c2nc(C(=O)NCCCN3CCOCC3)cc3c2[nH]c2ccccc23)cc1OC	Pf growth 48h inconclusive, Pf growth 96h 5.2µM
O=C(CN1CCN(c2nc(-c3ccccc3)cs2)CC1)NNC(=O)c1ccco1	Pf growth 96h inconclusive
Fc1cc(Cl)c(OCc2noc(-c3ccsc3)n2)c(Cl)c1	Shiga inhibitor 35.0, CHX counter 21.2
Cn1c(CN2CCCCC2)nc2cc(NC(=O)c3ccccc3Cl)ccc21	Pf growth 48h inconclusive, Shiga inhibitor 72, CHX counter 44
COc1c(C)cc(C(=O)C2CCCN(C(=O)c3csc(C)n3)C2)cc1C (configuration not stated)	none
CC(Sc1nnc(C2CC2)n1C)C(=O)Nc1ccc(N2CCOCC2)cc1 (configuration not stated)	none (no result: Shiga inhibitor, CHX counter, LmPK inhibitor)
Cc1cc(OC(C)C(=O)N/N=C/CC(C)c2ccccc2)ccc1Cl (configuration not stated)	none (no result: Pf growth 96h)
OC(COc1ccc(CNCCc2ccccc2F)cc1)CN1CCCCC1 (configuration not stated)	Pf growth 48h 6.57µM
Nc1ccc(-c2cnc[nH]2)cc1[N+](=O)[O-]	CHX counter 12
CCN1CCN(C(CNS(=O)(=O)c2ccc(C)cc2)c2cccnc2)CC1 (configuration not stated)	none
Cc1cc(C)c(C)c(C(=O)CSc2nnc(-c3ccc4[nH]c(C)c(C)c4c3)o2)c1C	Pf growth 48h 13µM, Pf growth 96h inconclusive
Cc1ccc2nc(SC(C)C(=O)N3CCOCC3)[nH]c2c1 (configuration not stated)	Shiga inhibitor 79.3, CHX counter 43.9
Cc1c(C(=O)O)cccc1-c1ccc(C=O)o1	Shiga inhibitor 54.0, CHX counter 34.6
OCCC1CN(Cc2cnc(-c3cccc4ccccc34)nc2)CCN1C1CCCCC1 (configuration not stated)	Pf growth 48h inconclusive
C=CC(C)N1C(=O)S/C(=C\c2ccc(N3CCOCC3)cc2C)C1=O (configuration not stated)	Pf growth 96h inconclusive, CHX counter 17

Screening data deposited in PubChem by National Center for Advancing Translational Sciences (NCATS).
